PubChem BioAssay
The source made the active and inactive calls.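 Rule for the calls, unless noted: active = visual image review flags a hit and inhibition of aggregation exceeds 20%; inconclusive = visual hit but inhibition at or below 20%; inactive = no hit on visual image review.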

Assays:
[1] = inhibitors of TNFa-induced NFkB p65 translocation, primary screen, imaging, HUVEC, MLSMR starter and 10KST1 sets (AID 438;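 active = inhibition above 20% together with a positive visual image hit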;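 note: compound added about 3h40 before a 20 min TNFalpha stimulation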;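 for inhibition: signal is the nuclear over cytoplasmic p65 intensity ratio per well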); settings: HUVEC TNFa-induced p65 nuclear translocation; cell count: measured here: nuclei count (cytotoxicity indicator), at 2.08 µM; inhibition: at 2 µM, stronger effect = higher value, 0% TNFa-plus-vehicle, 100% no-TNFa wells
[2] = inhibitors of mutant huntingtin aggregation, primary screen, imaging, exon1htt(103Q)mCFP cells, high-content imaging (AID 483); settings: exon1htt(103Q)mCFP cell line, aggregate imaging, at 2 µM; inhibition of aggregation: stronger effect = higher value; nuclei count: measured here: cell count, toxicity;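 note: compound exposure lasted 3 days before fixation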;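 for nuclei count: percent of the per-plate median nuclei count of sample wells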
[3] = inhibitors of E-selectin induction by TNFa, primary screen, imaging, HUVEC, immunofluorescence, MLSMR starter and 10KST1 sets (AID 487;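 active = visually confirmed hit in the image check and inhibition above 20%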;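 for inhibition: signal is fraction of cell area covered by stained E-selectin grains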;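 for nuclei count: 100% = median nuclei count of all wells on the same plate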); settings: HUVEC TNFalpha-induced E-selectin immunofluorescence imaging, at 2 µM; inhibition: stronger effect = higher value; nuclei count: measured here: cell number, toxicity
[4] = target: Voltage-gated potassium channel subunit beta-2 (Rattus norvegicus) (UniProt P62483); experiment: KvBeta enzyme negative modulators, primary screen, biochemical, NADPH fluorescence (AID 622;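 active = fluorescence slope higher than the sample average by over 3 SD, cut at about -0.22 in these data, passing the limit was not always enough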;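 note: slope of raw intensity against log time taken from 70 to 1610 s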); settings: recombinant KvBeta, 4-cyanobenzaldehyde reduction, at 10 µM, stronger effect = higher value
[5] = target: Voltage-gated potassium channel subunit beta-2 (Rattus norvegicus) (UniProt P62483); experiment: KvBeta positive modulators, primary screen, biochemical, NADPH fluorescence (AID 623;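 active = NADPH fluorescence slope more negative than the mean of all samples by about 3 SD, 99.7% confidence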;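 note: fluorescence intensity change per second fitted from 20 to 320 s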); settings: Recombinant KvBeta, NADPH fluorescence decrease slope, 10 min; at 10 µM; stronger effect = lower value
[6] = target: Alpha-2C adrenergic receptor (Homo sapiens) (UniProt P18825); experiment: modulators of alpha2C/GIRK thallium flux, primary screen, cell-based, HEK293 alpha2C/GIRK1/2 (AID 624;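 active = fluorescence slope after compound addition differing from the mean of all screened samples at 99.7% confidence, in either direction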;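 note: slope of fluorescence ratio to pre-addition baseline per second over 15 to 24 s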); settings: thallium flux BTC fluorescence, at 10 µM, actives lie on both sides
[7] = inhibitors of Sendai virus-induced IRF3 signaling, primary screen, TLR/RLR signaling modifier project, cell-based, Sendai virus stimulus, luciferase, 10K MLSCN set (AID 602276;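 active = inhibition at or above 50% at 10 µM; inactive = inhibition below 50%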;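 note: firefly luciferase from ISG56 promoter only with Renilla not read in this screen; 0% = Sendai virus plus DMSO and 100% = medium plus DMSO without virus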); settings: HEK293 RL24 IRF3 luciferase reporter, at 10 µM, stronger effect = higher value
[8] = inhibitors of poly I:C-induced TLR3 signaling, primary screen, cell-based, poly I:C stimulus, luciferase, 10K MLSCN set (AID 602277;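 active = inhibition of the reporter signal at or above 50%; inactive = inhibition below 50%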); settings: HEK293-TLR3 RL24 IRF3 luciferase reporter, at 10 µM, stronger effect = higher value

Chain of Voltage-gated potassium channel subunit beta-2 (Rattus norvegicus) (P62483 whole entry, looked up): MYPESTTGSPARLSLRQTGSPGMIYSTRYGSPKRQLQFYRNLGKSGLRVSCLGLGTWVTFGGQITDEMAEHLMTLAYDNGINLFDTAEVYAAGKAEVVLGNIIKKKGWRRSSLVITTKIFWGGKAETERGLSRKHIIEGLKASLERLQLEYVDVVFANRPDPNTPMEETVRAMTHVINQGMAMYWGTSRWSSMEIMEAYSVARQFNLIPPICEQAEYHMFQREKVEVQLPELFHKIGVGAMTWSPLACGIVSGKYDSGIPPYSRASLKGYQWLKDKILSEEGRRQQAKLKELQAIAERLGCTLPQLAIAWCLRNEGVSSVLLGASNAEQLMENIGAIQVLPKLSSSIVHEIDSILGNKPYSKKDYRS
Chain of Alpha-2C adrenergic receptor (Homo sapiens) (P18825 whole entry, looked up): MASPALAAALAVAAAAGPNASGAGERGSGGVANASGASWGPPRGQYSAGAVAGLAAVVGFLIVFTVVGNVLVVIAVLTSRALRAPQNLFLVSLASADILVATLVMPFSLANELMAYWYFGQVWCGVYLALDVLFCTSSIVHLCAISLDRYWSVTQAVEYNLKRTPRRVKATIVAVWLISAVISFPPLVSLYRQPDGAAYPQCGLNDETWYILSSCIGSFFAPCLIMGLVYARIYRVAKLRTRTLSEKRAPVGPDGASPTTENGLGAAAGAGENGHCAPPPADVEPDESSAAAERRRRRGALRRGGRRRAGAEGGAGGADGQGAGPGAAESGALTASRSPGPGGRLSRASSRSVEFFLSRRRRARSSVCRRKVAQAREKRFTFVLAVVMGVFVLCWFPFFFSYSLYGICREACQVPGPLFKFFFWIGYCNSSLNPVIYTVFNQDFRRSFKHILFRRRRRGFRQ

| SMILES | cell count [1] | inhibition [1] | inhibition of aggregation [2] | nuclei count [2] | inhibition [3] | nuclei count [3] | fluorescence slope [4] | NADPH fluorescence slope [5] | slope [6] | inhibition [7] | inhibition [8] |
| --- | --- | --- | --- | --- | --- | --- | --- | --- | --- | --- | --- |
| O=C(c1sc2ccccc2c1Cl)N(Cc1cccs1)C1CCS(=O)(=O)C1 (stereo unspecified) | 677 | 4.4% (inactive) | 17.9% (inactive) | 90.3% | 10.4% (inactive) | 108% | -0.579 (inactive) | -2.7e-05 (inactive) | 0.00741 (inactive) | 10.4% (inactive) | 32.5% (inactive) |
| O=S1(=O)CCC(N=Cc2cc(Br)ccc2O)C1 (stereo unspecified) | 500 | -13.1% (inactive) | 32.5% (inactive) | 76.6% | 18% (inactive) | 97.7% | -0.498 (inactive) | -4e-05 (inactive) | 0.0045 (inactive) | 17.3% (inactive) | 22.5% (inactive) |
| CS(=O)(=O)N1CCCC(C(=O)NCCCN2CCc3ccccc3C2)C1 (stereo unspecified) | 228 | 3.4% (inactive) | 10.5% (inactive) | 83.5% | 35.8% (inactive) | 83.4% | -0.54 (inactive) | -1.5e-05 (inactive) | 0.00591 (inactive) | -8.77% (inactive) | 5.97% (inactive) |
| COc1ccc(-c2cc(N3CCCC3)n3ncnc3n2)cc1 | 640 | 11.9% (inactive) | 7.3% (inactive) | 118% | -3.2% (inactive) | 102% | -0.473 (inactive) | -2.2e-05 (inactive) | 0.00575 (inactive) | -11.3% (inactive) | -11.7% (inactive) |
| CCOC(=O)Cc1csc(NC(=O)CSc2nnc(C3CC3)n2C)n1 | 670 | -11.2% (inactive) | 2.2% (inactive) | 110% | 18.1% (inactive) | 102% | -0.265 (inactive) | -5.6e-05 (inactive) | 0.0044 (inactive) | 10.5% (inactive) | 17.5% (inactive) |
| Cn1c(=O)c2c(nc(NCC3CCCO3)n2C)n(C)c1=O (stereo unspecified) | 314 | 0.2% (inactive) | -10.3% (inactive) | 108% | -102% (inactive) | 122% | -0.609 (inactive) | -1.6e-05 (inactive) | 0.00331 (inactive) | 6.21% (inactive) | 6.02% (inactive) |
| O=C(NCCCNC1CCCCC1)c1ccc(/C=N/O)nc1 | 221 | 2% (inactive) | -20.6% (inactive) | 67.6% | -97.6% (inactive) | 108% | -0.62 (inactive) | -1.9e-05 (inactive) | 0.00681 (inactive) | 7.85% (inactive) | 23% (inactive) |
| CC1=C(C(=O)NCc2ccccn2)C2(CCC(C)CC2)OC1=O (stereo unspecified) | 759 | -5% (inactive) | 16.1% (inactive) | 91.3% | 19.6% (inactive) | 110% | -0.521 (inactive) | -2.4e-05 (inactive) | 0.00608 (inactive) | 12.1% (inactive) | 26.9% (inactive) |
| CCCCCC(=O)N(CN1C(=O)CCC1=O)c1ccccc1 | 806 | 5.4% (inactive) | -9.8% (inactive) | 100% | 21.6% (inactive) | 111% | -0.283 (inactive) | -4e-05 (inactive) | 0.00618 (inactive) | 9.92% (inactive) | 13.3% (inactive) |
| CCCc1cc(C(=O)Nc2sc(C)c(C)c2C(=O)OCC)no1 | 856 | 2.3% (inactive) | 2.1% (inactive) | 126% | -79.7% (inactive) | 114% | -0.229 (inactive) | -5.5e-06 (inactive) | 0.00716 (inactive) | 8.68% (inactive) | 31.8% (inactive) |
| O=C(Cn1cnc2ccccc2c1=O)NCCC(=O)N1CCN(Cc2ccccc2)CC1 | 451 | -3.8% (inactive) | 31.1% (inactive) | 80.5% | -0.7% (inactive) | 112% | -0.416 (inactive) | -9.6e-05 (inactive) | 0.00528 (inactive) | 12.1% (inactive) | 24.7% (inactive) |
| CS(=O)(=O)Nc1ccccc1C(=O)O | 363 | -2.1% (inactive) | -4.3% (inactive) | 113% | -81.2% (inactive) | 121% | -0.411 (inactive) | -2.7e-05 (inactive) | 0.00253 (inactive) | 11.5% (inactive) | 33% (inactive) |
| CN(C)S(=O)(=O)N1CCN(c2cccc(Cl)c2)CC1 | 411 | -0.2% (inactive) | 16.9% (inactive) | 87.3% | -14.6% (inactive) | 99.2% | -0.514 (inactive) | 7.3e-06 (inactive) | 0.00363 (inactive) | 10.3% (inactive) | 20.7% (inactive) |
| CCCCn1c(CN(C)Cc2ccccc2)nc2c1c(=O)n(C)c(=O)n2C | 227 | -6.1% (inactive) | 13.2% (inactive) | 57% | 16.4% (inactive) | 103% | -0.605 (inactive) | -6.4e-05 (inactive) | 0.00658 (inactive) | -18.7% (inactive) | -58.3% (inactive) |
| CCOC(=O)c1sc(NC(=O)CSc2nnnn2-c2ccccc2)c(C(=O)OCC)c1C | 425 | -1.3% (inactive) | 12.5% (inactive) | 96.5% | -467% (inactive) | 156% | -0.567 (inactive) | 1.2e-05 (inactive) | 0.00928 (inactive) | -15.7% (inactive) | -15.7% (inactive) |
| COCCCNC(=O)CSc1nc2ccc(N3CCOCC3)cc2c(=O)n1CCc1ccccc1 | 369 | -1.6% (inactive) | -0.2% (inactive) | 104% | 17% (inactive) | 113% | -0.558 (inactive) | 1.6e-05 (inactive) | 0.00582 (inactive) | -0.853% (inactive) | -8.93% (inactive) |
| CCOc1ccc(N(C(C)C(=O)NC2CCCCCC2)S(C)(=O)=O)cc1 (stereo unspecified) | 355 | 2.7% (inactive) | -10.8% (inactive) | 109% | -40.2% (inactive) | 107% | -0.342 (inactive) | -4e-05 (inactive) | 0.00764 (inactive) | 3.76% (inactive) | 19.7% (inactive) |
| O=C(NCc1cccs1)C1CC(c2ccccc2O)=NO1 (stereo unspecified) | 347 | 1.7% (inactive) | -11.8% (inactive) | 104% | -122% (inactive) | 108% | -0.601 (inactive) | -2.2e-05 (inactive) | 0.00342 (inactive) | 12.7% (inactive) | 67.7% (active) |
| COc1ccccc1-c1nnc(SCC(=O)N2CC(C)CC(C)C2)o1 (stereo unspecified) | 351 | 11.1% (inactive) | -3.7% (inactive) | 112% | 28% (inactive) | 94.8% | -0.411 (inactive) | -5.2e-05 (inactive) | 0.00365 (inactive) | 21.4% (inactive) | 29.2% (inactive) |
| CCc1ccc(C(=O)NC2CCCCC2)s1 | 355 | -1.2% (inactive) | 0.6% (inactive) | 98.5% | 11.7% (inactive) | 104% | -0.523 (inactive) | -4.3e-05 (inactive) | 0.00428 (inactive) | -41.5% (inactive) | -96.5% (inactive) |
| CC1Cc2ccccc2N1C(=O)CSc1nnc2n1C(C)(C)Cc1ccccc1-2 (stereo unspecified) | 247 | -0.2% (inactive) | 21.8% (inactive) | 84.2% | 5.5% (inactive) | 69.7% | -0.434 (inactive) | 2.5e-05 (inactive) | 0.00483 (inactive) | 5.38% (inactive) | -63.7% (inactive) |
| CC(C)COc1ccc(-c2nnn(CC(=O)N3CCCC3)n2)cc1 | 473 | -5.5% (inactive) | -13.3% (inactive) | 106% | 19.6% (inactive) | 109% | -0.564 (inactive) | -5.5e-05 (inactive) | 0.00381 (inactive) | -2.78% (inactive) | -17.8% (inactive) |
| Cc1cc(C)n(C(=O)C23CC4CC(CC(C4)C2)C3)n1 | 448 | 0.9% (inactive) | 14.6% (inactive) | 102% | -12% (inactive) | 89.4% | -0.514 (inactive) | -2.3e-05 (inactive) | 0.00607 (inactive) | 6.1% (inactive) | 17.9% (inactive) |
| CC(C)CCSc1nc2c(c(=O)[nH]c(=O)n2C)n1CCCc1ccccc1 | 618 | -5.9% (inactive) | 26.4% (inactive) | 103% | -34.8% (inactive) | 120% | -0.414 (inactive) | -4.8e-05 (inactive) | 0.00519 (inactive) | 10.3% (inactive) | 29.8% (inactive) |
| CCOC(=O)N1CCN(Cc2nc3c(c(=O)n(C)c(=O)n3C)n2Cc2ccc(F)cc2)CC1 | 697 | 0.3% (inactive) | -1.6% (inactive) | 91.7% | -23.4% (inactive) | 123% | -0.557 (inactive) | -3.3e-05 (inactive) | 0.00745 (inactive) | 16.7% (inactive) | 39.9% (inactive) |
| Cn1nnnc1SCC(=O)N1CCN(c2ccccc2)CC1 | 400 | -0.2% (inactive) | 7% (inactive) | 97.4% | -49.9% (inactive) | 97.6% | -0.362 (inactive) | -4.2e-05 (inactive) | 0.00625 (inactive) | 11.7% (inactive) | 27.5% (inactive) |
